Measurements reported in PubChem BioAssay (EPA / NIEHS).
Calls of active or inactive are those of the source. How the source made its calls: active means hit-call score of the fitted dose curve at least 0.9, where 1 is the maximum; inactive means score below 0.9.

Assays:
[1] = read-out: serum amyloid A (SAA), SAA1 (gene 6288); assay: BSK_CASM3C_SAA: BioMAP Diversity Plus: CASM3C Assay for serum amyloid A (SAA) Biomarker Activity (AID 2283049); settings: primary human coronary artery smooth muscle cells; actives raise or lower the signal;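 further: SAA protein level quantified by ELISA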
[2] = BSK_CASM3C_SRB: Viability Assessment in the BioMAP Diversity Plus: CASM3C Assay (AID 2283050); settings: primary human coronary artery smooth muscle cells
[3] = read-out: Thrombomodulin, THBD (gene 7056); assay: BSK_CASM3C_Thrombomodulin: BioMAP Diversity Plus: CASM3C Assay for Thrombomodulin Biomarker Activity (AID 2283051); settings: primary human coronary artery smooth muscle cells; actives raise or lower the signal;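 further: thrombomodulin protein level measured by ELISA 24 h after dosing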
[4] = read-out: Tissue Factor, F3 (gene 2152); assay: BSK_CASM3C_TissueFactor: BioMAP Diversity Plus: CASM3C Assay for Tissue Factor Biomarker Activity (AID 2283052); settings: primary human coronary artery smooth muscle cells; actives raise or lower the signal;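 further: cell surface tissue factor protein level read by ELISA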
[5] = read-out: Interferon-gamma inducible Protein 10 (IP10), CXCL10 (gene 3627); assay: BSK_hDFCGF_IP10: BioMAP Diversity Plus: hDFCGF Assay for Interferon-gamma inducible Protein 10 (IP10) Biomarker Activity (AID 2283053); settings: primary human foreskin fibroblasts; actives raise or lower the signal
Method in brief: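 Human foreskin fibroblast primary cells (hDFCGF system) were dosed with chemical and assayed at 24 h; IP-10 measured by ELISA. Activity fitted bidirectionally relative to DMSO negative control as baseline.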

[6] = read-out: Urokinase-type plasminogen activator receptor (uPAR), PLAUR (gene 5329); assay: BSK_CASM3C_uPAR: BioMAP Diversity Plus: CASM3C Assay for Urokinase-type plasminogen activator receptor (uPAR) Biomarker Activity (AID 2283054); settings: primary human coronary artery smooth muscle cells; actives raise or lower the signal;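 further: cell-surface uPAR protein level quantified by ELISA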
[7] = read-out: Vascular cell adhesion molecule 1 (VCAM1), VCAM1 (gene 7412); assay: BSK_CASM3C_VCAM1: BioMAP Diversity Plus: CASM3C Assay for Vascular cell adhesion molecule 1 (VCAM1) Biomarker Activity (AID 2283055); settings: primary human coronary artery smooth muscle cells; actives raise or lower the signal;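 further: VCAM-1 protein level quantified by ELISA on the cells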
[8] = read-out: Collagen III, COL3A1 (gene 1281); assay: BSK_hDFCGF_CollagenIII: BioMAP Diversity Plus: hDFCGF Assay for Collagen III Biomarker Activity (AID 2283056); settings: primary human foreskin fibroblasts; actives raise or lower the signal
Method in brief: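 Human foreskin fibroblast primary cultures sampled 24 h after dosing; Collagen III quantified by ELISA. Signal fitted bidirectionally against DMSO baseline.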

[9] = read-out: Epidermal growth factor receptor (EGFR), EGFR (gene 1956); assay: BSK_hDFCGF_EGFR: BioMAP Diversity Plus: hDFCGF Assay for Epidermal growth factor receptor (EGFR) Biomarker Activity (AID 2283057); settings: primary human foreskin fibroblasts; actives raise or lower the signal
Method in brief: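 Primary human foreskin fibroblasts were exposed to compound for 24 h, after which cell-surface EGFR was quantified by ELISA. Activity was fitted bidirectionally against the DMSO negative control as baseline.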

[10] = read-out: Interleukin-8 (IL8), CXCL8 (gene 3576); assay: BSK_hDFCGF_IL8: BioMAP Diversity Plus: hDFCGF Assay for Interleukin-8 (IL8) Biomarker Activity (AID 2283058); settings: primary human foreskin fibroblasts; actives raise or lower the signal
Method in brief: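 Primary human foreskin fibroblasts (hDFCGF system) dosed with chemical; IL-8 measured by ELISA 24 hours later. Bidirectional curve fitting relative to DMSO baseline; cytotoxicity tracked in parallel cultures by SRB total protein staining.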

[11] = BSK_hDFCGF_Proliferation: Cell Proliferation Assessment in the BioMAP Diversity Plus: hDFCGF Assay (AID 2283059); settings: primary human foreskin fibroblasts;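 further: curves fitted for both rise and fall of signal versus DMSO baseline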
Method in brief: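 Sub-confluent human foreskin fibroblast cultures receive test chemical […]. Relative cell number is quantified by sulforhodamine B staining (0.1%, after 10% TCA fixation) at 560 nm, with bidirectional fitting referenced to DMSO.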

[12] = read-out: Macrophage colony-stimulating factor (MCSF), CSF1 (gene 1435); assay: BSK_hDFCGF_MCSF: BioMAP Diversity Plus: hDFCGF Assay for Macrophage colony-stimulating factor (MCSF) Biomarker Activity (AID 2283060); settings: primary human foreskin fibroblasts; actives raise or lower the signal
Method in brief: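 Human foreskin fibroblast primary cultures; M-CSF measured by ELISA 24 hours after chemical dosing. Bidirectional fitting relative to DMSO, with overt cytotoxicity tracked by parallel SRB total-protein staining (0.1% SRB, 10% TCA fixation, 560 nm).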

[13] = BSK_hDFCGF_SRB: Viability Assessment in the BioMAP Diversity Plus: hDFCGF Assay (AID 2283061); settings: primary human foreskin fibroblasts;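 further: cells exposed to compound for 24 h before the read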
Method in brief: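 Human foreskin fibroblasts in 96-well plates were treated 24 h. Total protein was measured by 0.1% SRB staining after 10% TCA fixation, read at 560 nm. Data were fitted bidirectionally against DMSO.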

[14] = read-out: TIMP metallopeptidase inhibitor 1 (TIMP1), TIMP1 (gene 7076); assay: BSK_hDFCGF_TIMP1: BioMAP Diversity Plus: hDFCGF Assay for TIMP metallopeptidase inhibitor 1 (TIMP1) Biomarker Activity (AID 2283062); settings: primary human foreskin fibroblasts; actives raise or lower the signal
Method in brief: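 Human foreskin fibroblast primary cultures dosed for 24 h; secreted/surface TIMP-1 quantified by ELISA. Bidirectional curve fitting against DMSO baseline; cytotoxicity tracked in parallel cultures by SRB total-protein staining.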

[15] = read-out: Monokine induced gamma interferon (MIG), CXCL9 (gene 4283); assay: BSK_hDFCGF_MIG: BioMAP Diversity Plus: hDFCGF Assay for Monokine induced gamma interferon (MIG) Biomarker Activity (AID 2283063); settings: primary human foreskin fibroblasts; actives raise or lower the signal
Method in brief: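 MIG/CXCL9 measured by ELISA 24 h after dosing primary human skin fibroblasts. Activity fitted in both directions against DMSO controls. Cytotoxicity was checked in parallel cultures by SRB staining read at 560 nm.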

[16] = read-out: Matrix Metallopeptidase 1 (MMP1), MMP1 (gene 4312); assay: BSK_hDFCGF_MMP1: BioMAP Diversity Plus: hDFCGF Assay for Matrix Metallopeptidase 1 (MMP1) Biomarker Activity (AID 2283064); settings: primary human foreskin fibroblasts; actives raise or lower the signal
Method in brief: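 Primary human foreskin fibroblasts exposed to chemicals for 24 h; MMP1 measured by ELISA. Cytotoxicity tracked by SRB staining in parallel cultures; bidirectional fit relative to DMSO.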

[17] = read-out: Vascular cell adhesion molecule 1 (VCAM1), VCAM1 (gene 7412); assay: BSK_hDFCGF_VCAM1: BioMAP Diversity Plus: hDFCGF Assay for Vascular cell adhesion molecule 1 (VCAM1) Biomarker Activity (AID 2283065); settings: primary human foreskin fibroblasts; actives raise or lower the signal;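 on AC50: VCAM-1 protein level quantified by ELISA after 24 h chemical exposure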
Method in brief: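 Human foreskin fibroblast primary cells dosed with chemical, VCAM-1 measured by ELISA at 24 h. Bidirectional curve fitting relative to DMSO as negative control/baseline.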

[18] = read-out: Plasminogen activator inhibitor-1 (PAI1), SERPINE1 (gene 5054); assay: BSK_hDFCGF_PAI1: BioMAP Diversity Plus: hDFCGF Assay for Plasminogen activator inhibitor-1 (PAI1) Biomarker Activity (AID 2283066); settings: primary human foreskin fibroblasts; actives raise or lower the signal
Method in brief: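 Human foreskin fibroblasts in the hDFCGF system were dosed with compound for 24 h; PAI-1 was quantified by ELISA. Bidirectional curve fitting used DMSO as negative control and baseline.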

[19] = read-out: Intercellular Adhesion Molecule 1 (ICAM1), ICAM1 (gene 3383); assay: BSK_KF3CT_ICAM1: BioMAP Diversity Plus: KF3CT Assay for Intercellular Adhesion Molecule 1 (ICAM1) Biomarker Activity (AID 2283067); settings: primary human keratinocytes with fibroblasts; actives raise or lower the signal
Method in brief: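 Human keratinocyte–foreskin fibroblast co-culture was treated for 24 h. Cell-surface ICAM-1 was quantified by ELISA, fitted bidirectionally relative to DMSO. Cytotoxicity was checked in parallel cultures by SRB total-protein staining.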

[20] = read-out: Interferon-gamma inducible Protein 10 (IP10), CXCL10 (gene 3627); assay: BSK_KF3CT_IP10: BioMAP Diversity Plus: KF3CT Assay for Interferon-gamma inducible Protein 10 (IP10) Biomarker Activity (AID 2283068); settings: primary human keratinocytes with fibroblasts; actives raise or lower the signal
Method in brief: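 ELISA read-out of IP-10 after 24 h chemical dosing of human skin primary co-culture (keratinocytes, foreskin fibroblasts). Gain or loss of signal relative to DMSO, bidirectional curve fit.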

Measured: AC50

CSc1nnc(C(C)(C)C)c(=O)n1N
active: [5] 12.7 µM | [6] 1.32 µM | [8] 3.97 µM | [14] 30.4 µM
inactive: all other assays above

C[N+]1(C)CCCCC1
inactive: all assays above

COP(=O)(OC)SCn1c(=O)oc2cc(Cl)cnc21
active: [2] 24.7 µM | [3] 5.31 µM | [5] 13 µM | [6] 35.5 µM | [7] 20 µM | [8] 14.7 µM | [10] 30.8 µM | [11] 10.1 µM | [12] 10.4 µM | [13] 13.8 µM | [14] 12 µM | [15] 19.3 µM | [16] 30.6 µM | [17] 16.3 µM | [18] 17 µM | [19] 18 µM | [20] 16.5 µM
inactive: [1] | [4] | [9]
